About 18,000 (4.4%) of roughly 410,000 compounds were called active. About 7% were inconclusive and are not listed. This is one part of a sample in which actives are shown more often than they occur. Unmarked numbers belong to inactive results. No stated cut-off is given here; in the data, active means activity change below about -60%; inconclusive means no clear call, values can overlap the other calls; inactive means above about -39%.
On the % scale 0 is the no-effect control and ±100 the full control effect.

This test is described as follows: qHTS Assay for inhibitors of the human cytomegalovirus (HCMV). To be noted: HFF cells, HCMV-luciferase reporter, 72 h; at 57.5 µM; stronger effect = lower value. The procedure, abridged:
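After 16 h attachment at 37C, HFF cells received test compound and HCMV-luciferase (1 PFU/cell); reporter luminescence read 72 h later, data normalized against buffer-only and known inhibitor Salinomycin.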
On the technique in general: Quantitative high-throughput screening tests each substance at several concentrations.
For `COc1ccc(NC(=O)Cn2c(=O)n(Cc3ccc(C(=O)NCc4ccccc4Cl)cc3)c(=O)c3ccccc32)cc1`, the activity change, negative = inhibition was -25.8%.

On to `Cc1cccc(C)c1-n1nnnc1C1C(=O)NC(=S)N1c1ccccc1` (configuration not stated), for which the activity change, negative = inhibition is 26.7%. With `Cc1ccc(CN2CCC(CNC(=O)c3cnn(-c4ccc(C)cc4)c3C3CCN(C(=O)OC(C)(C)C)CC3)CC2)cc1`, the activity change, negative = inhibition was 0%.

`Cc1ccc(-n2nc3c(c2NC(=O)CCC2CCCCC2)CS(=O)C3)cc1` (configuration not stated): the activity change, negative = inhibition was -68.2% (active). Consider `Cc1ccc2c(=O)c(C(=O)c3cccc(Cl)c3)cn(CC(=O)NCc3ccccc3)c2n1`, for which the activity change, negative = inhibition was -12.2%. In the case of `NC(=O)c1sc2nc3c(c(-c4ccccc4)c2c1N)CCC3` it was -93.9% (active); in that of `COc1ccccc1NC(=O)C(=O)c1cc(C)n(-c2ccccc2F)c1C`, -34.6%; in that of `Cc1ccc(N2CC(C(=O)Nc3ccc(N(C)C)cc3)CC2=O)cc1Cl` (configuration not stated), 1.89%.

As to `CCOC(=O)c1c(C)[nH]c(C)c1S(=O)(=O)NCC(=O)NCc1cccc(C)c1`, the activity change, negative = inhibition was -20.2%. In the case of `Cn1c(N)c(C(=O)COC(=O)COc2ccc(Cl)cc2)c(=O)n(C)c1=O` it was -16.9%; in that of `O=C(N/C(=C\c1ccc(O)cc1)C(=O)N1CCCCC1)c1ccccc1`, -16.2%. For `COC(=O)c1scc(-c2ccccc2)c1S(=O)(=O)Nc1ccccc1`, the activity change, negative = inhibition was -65.6% (active). The figure for `O=C(NCCN1C(=O)S/C(=C\c2cccnc2)C1=O)c1ccc(S(=O)(=O)N2CCCC2)cc1` is 3.64%; for `CCC(CC)C(=O)N1CCc2cc(OC)c(OC)cc2C1COc1ccc(F)cc1` (configuration not stated) it is -15.5%; for `Cc1cccc(CN2CCN(C3CN(Cc4ccccc4)S(=O)(=O)C3)CC2)c1` (configuration not stated) it is -24.1%. The figure for `CC(=O)OC1=C(C(C)=O)N(Cc2ccccc2)S(=O)(=O)c2ccccc21` is 3.57%. Regarding `Cc1ccc2cc(CCNC(=O)c3c(-c4ccccc4Cl)noc3C)c(=O)[nH]c2c1`, the activity change, negative = inhibition was -94.6% (active). In the case of `Cc1ccc(C(C)C)cc1OCCN1CCCC1`, the activity change, negative = inhibition is 2.84%.

In the case of `C=CCOC(=O)C1=C[C@@H](c2ccc3c(c2)OCO3)C[C@@H](OCCCCO)O1`, the activity change, negative = inhibition was 20.6%.

On to `CCc1ccc(C(=O)NNC(=O)C2CCN(c3ncnc4sc(C)c(C)c34)CC2)cc1`, for which the activity change, negative = inhibition was -65.2% (active). In the case of `Cc1nc2nc(C)c(NS(=O)(=O)c3ccc(C(C)(C)C)cc3)c(=O)n2[nH]1` it was 2.48%; in that of `CC1CCCN(Cc2nc3c(c(=O)n(C)c(=O)n3C)n2CC(=O)c2ccccc2)C1` (configuration not stated), -14.9%. `Cc1ccc(OCCC(=O)Nc2ccc(S(=O)(=O)Nc3nccs3)cc2)cc1`: the activity change, negative = inhibition is -11.9%. For the molecule `CCN1CCc2nc(NC(=O)c3cc(F)c(F)cc3Cl)sc2C1`, the activity change, negative = inhibition is -0.35%. In the case of `Cn1c(=O)c2c(ncn2CC(=O)Nc2cccc(C(F)(F)F)c2)n(C)c1=O` it was 2.82%. As to `O=C(Nc1ccccc1Cl)N1CCC(CN2CCCC2)CC1`, the activity change, negative = inhibition was 37.3%. The figure for `CCCCNC(=O)c1nc2cc(C)c(C)cc2nc1-c1ccc(OC)cc1` is 9.19%. As for `Cc1cc(N2CCN(c3ccc(F)cc3)CC2)n2ncnc2n1`, the activity change, negative = inhibition was -22.6%. In the case of `c1ccc2cc(CCCc3cc4ccccc4cn3)ncc2c1` it was -18.2%. In the case of `COc1cccc(OCCOc2cccc(/C=N/n3cnnc3)c2)c1` it was 27%.

As to `Cc1ccccc1Nc1nn2c(=O)c3ccc(C(=O)NCCc4ccc(Cl)cc4)cc3nc2s1`, the activity change, negative = inhibition is -8.87%. In the case of `O=C(NCCC1CCCCN1S(=O)(=O)c1ccc(F)cc1)C(=O)NC1CC1` (configuration not stated) it was -34%; in that of `CCOC(=O)C1CCCN(C(=O)c2ccc(C)c(F)c2)CC1` (configuration not stated), -2.4%; in that of `CCOc1ccc(N2CC(c3nc4ccccc4n3CCOc3ccc(OC)cc3)CC2=O)cc1` (configuration not stated), 23.3%. The figure for `COc1ccc(OC)c(NC(=O)/C=C/c2ccc(C)o2)c1` is 33%; for `CCC(C)(C)n1nnnc1C(c1cccs1)N1CCN(c2nc3ccccc3s2)CC1` (configuration not stated) it is -76.3% (active). Take `Cn1c(=O)c2c(nc(NCCc3ccccc3)n2Cc2ccccc2)n(C)c1=O`: the activity change, negative = inhibition is -84.2% (active).

For `O=C(Nc1ccc(OC(F)(F)F)cc1)c1cc2c(=O)n3ccccc3nc2s1`, the activity change, negative = inhibition was -5.91%. The figure for `CCS(=O)(=O)N1CCN(C(=O)c2cccs2)CC1` is 14.1%. The figure for `COc1ccc2c(c1OC)C(=O)OC2Nc1nc(-c2ccccc2)cs1` (configuration not stated) is -104% (active). For the molecule `Cc1ccc(-c2noc(CSc3nnc(-c4ccc(Cl)cc4)n3C)n2)cc1`, the activity change, negative = inhibition was -12.3%. The figure for `COc1ccc(N2CCN(C(=O)CSCc3nc(-c4ccccc4Cl)oc3C)CC2)cc1` is -81.2% (active); for `CCOC(=O)CNC(=O)CSc1ccc2nnc(-c3cccnc3)n2n1` it is 49.6%; for `CCOc1ccc(NC(=O)CN(C)C(=O)c2c(C)noc2C)cc1OCC` it is -5.36%. In the case of `CC(=O)c1ccccc1OCc1ccc(C(=O)c2ccccc2)cc1`, the activity change, negative = inhibition is -23.4%. Consider `O=C(c1cncc(Br)c1)N1CCN(c2ccc([N+](=O)[O-])cc2)CC1`, for which the activity change, negative = inhibition was 25.9%. In the case of `Cc1cccc(NC(=O)CSc2nc3c(oc4ccccc43)c(=O)n2-c2ccc(F)cc2)c1` it was -12%; in that of `COc1ccccc1C1C2=C(COC2=O)Nc2cc3c(cc21)OCO3` (configuration not stated), -87.9% (active); in that of `CCOc1cc(C(=O)NCCc2csc3nc(-c4ccc(C)cc4)nn23)cc(OCC)c1OCC`, -29.1%. In the case of `CN(C(=O)COC(=O)Cn1cnc2c1c(=O)n(C)c(=O)n2C)C1(C#N)CCCCC1` it was 40.8%; in that of `Cc1ccc(S(=O)(=O)CC(=O)Nc2c(C)n(C)n(-c3ccccc3)c2=O)cc1`, 10.8%; in that of `Cc1ccc(C)c(NC(=O)c2ccc3nccnc3c2)c1`, -67% (active).

In the case of `CCCCN1CC(c2nc3ccccc3n2CCCCOc2ccc(C)cc2C)CC1=O` (configuration not stated), the activity change, negative = inhibition is -105% (active). The figure for `CCCCCC1CCC(c2nnc(SCC(C)=O)o2)CC1` (configuration not stated) is -99.8% (active); for `O=C(CCC1CCCN(C(=O)c2ccc(F)c(F)c2)C1)N1CCN(c2ccccn2)CC1` (configuration not stated) it is -29.8%. The figure for `COc1ccc(CCCNC(=O)C2Cc3c(-c4cccc(C(N)=O)c4)ccnc3O2)cc1` (configuration not stated) is -20.5%; for `COC(=O)c1cc2n(n1)CCCNC2=O` it is 14.4%.

Take `COc1ccc(OC)c(NC(=O)C2CCCN(S(=O)(=O)c3ccc4c(c3)CCCC(=O)N4)C2)c1` (configuration not stated): the activity change, negative = inhibition was 5.92%. The figure for `Cc1ccc2nc(CN3CCN(S(=O)(=O)c4ccc(C)c(C)c4)CC3)oc2c1` is 1.05%. In the case of `COc1ccc(-c2nc3sc(CCNS(=O)(=O)c4ccc(F)c(C)c4)c(C)n3n2)cc1` it was -32.9%; in that of `Cc1nnc(SCC(=O)N(C(C)C)C(C)C)nc1C`, -39.9%; in that of `O=C(NN1C(=O)C2CCCCC2C1=O)c1ccco1` (configuration not stated), 3.07%. The figure for `CC(=O)Nc1cc(C(=O)NCc2ccc(F)cc2)ccc1Sc1ccc(F)cc1` is -2.97%.

Turning to `Cc1nn(-c2ccccc2)c(C)c1NC(=O)COC(=O)Cc1ccccc1`, the activity change, negative = inhibition was -13%. The figure for `O=C(c1c(F)cccc1F)N1CCN(c2ncc(Br)cn2)CC1` is 2.5%. The figure for `CCCn1c(N)c(C(=O)CSc2nc3ccccc3c(=O)n2-c2ccc(OC)cc2)c(=O)[nH]c1=O` is -29.3%.

As for `COc1cc(OC)cc(C(=O)Nc2nnc(SCC(=O)NCC3CCCO3)s2)c1` (configuration not stated), the activity change, negative = inhibition is -2.96%. The figure for `Cc1ccc2nc(CNC(=O)c3ccccc3)[nH]c2c1` is 61%; for `Cc1ccc(Nc2cc(C)nc3c(C)ccc([N+](=O)[O-])c23)cc1` it is -65.6% (active). In the case of `CCC(=O)N1CCc2cc(S(=O)(=O)NC(C(=O)Nc3ccc(C(C)=O)cc3)C(C)C)ccc21` (configuration not stated) it was 7.35%; in that of `CCc1ccccc1NC(=O)CN(C)S(=O)(=O)c1ccc2c(c1)c(=O)n(C)c(=O)n2C`, 14.6%. In the case of `CCOC(=O)C1CN(S(=O)(=O)c2ccc(OC)cc2)c2cc(Cl)ccc2O1` (configuration not stated) it was -61.8% (active); in that of `CCc1ccc(NS(=O)(=O)c2ccc3[nH]cc(C(=O)NCCc4cccc(C)c4)c(=O)c3c2)cc1`, 93.7%; in that of `CC1=CC(C)(C)NC(=S)N1NC(=O)c1ccccc1Cl`, 38.2%.

Regarding `Cc1ccc(CN2COc3cc(C)c4c(oc(=O)c5ccccc54)c3C2)cc1`, the activity change, negative = inhibition was 8.87%.

With `CC(=O)c1ccc(N2CCN(c3nc4c(S(=O)(=O)c5ccccc5)nnn4c4ccc(Cl)cc34)CC2)cc1`, the activity change, negative = inhibition was 8.15%. On to `CNS(=O)(=O)c1ccc2c(c1)[nH]c(=S)n2C`, for which the activity change, negative = inhibition was -5.5%.

Regarding `O=C(COC(=O)Cc1c[nH]c2ccccc12)NCCc1ccccc1`, the activity change, negative = inhibition was 10.5%. The figure for `CCN(CC)C(=O)C1=C(C)N(Cc2ccc(C(C)(C)C)cc2)C(=O)C(CC(=O)NCc2cccc3ccccc23)C1` (configuration not stated) is 16.5%. In the case of `CCc1ccc(NC(=O)C(C)OC(=O)/C=C/c2cccc([N+](=O)[O-])c2)cc1` (configuration not stated) it was 7.98%; in that of `CSCC[C@H](NC(=O)N1CCn2c1nc1ccccc12)C(=O)NC1CCCCC1`, -35.1%. In the case of `CC1CCCCC1NC(=O)COC(=O)Cc1ccc(Cl)cc1` (configuration not stated) it was 26.8%; in that of `CCOc1cc2[nH]c(=O)n(Cc3ccc(C(=O)NCCCN4CCCC4=O)cc3)c(=O)c2cc1OCC`, -26.6%.

As to `Cc1ccc(CCC(=O)Nc2ncc(Cc3cc(Cl)ccc3Cl)s2)o1`, the activity change, negative = inhibition is -89.7% (active). With `O=C(NC1CC(=O)N(c2ccc(F)cc2)C1)c1cccs1` (configuration not stated), the activity change, negative = inhibition is 70.7%.

For `C=CCSc1nnc2c(n1)-c1cccc3cccc-2c13`, the activity change, negative = inhibition is 41.1%.

`Cc1c(Cl)cccc1NC(=O)Cn1cc(C(=O)c2cccs2)c2ccccc21`: the activity change, negative = inhibition is -95.6% (active).

(Values after PubChem BioAssay AID1259415 (National Center for Advancing Translational Sciences (NCATS), 2018).)
